# Measured values published in PMC7862700, “An all-to-all approach to the identification of sequence-specific readers for epigenetic DNA modifications on cytosine”.
# How the values were obtained:
# Assay in all cases: DAPPL (digital affinity profiling via proximity ligation, sequencing); 10 mM Tris-HCl pH 7.5, 50 mM NaCl, 1 mM DTT, 4% glycerol, room temperature, 30 min; GST-TFs on glutathione beads, 16-mer random dsDNA library, 0.1% formaldehyde crosslink after washing; high values mean tight binding
# Settings in all cases: protein: recombinant; tags: N-terminal GST; dsDNA, one strand shown
# [1] = molecular target: T1, FLI1 (Homo sapiens, UniProt Q01543 1-452)
# T1 sequence: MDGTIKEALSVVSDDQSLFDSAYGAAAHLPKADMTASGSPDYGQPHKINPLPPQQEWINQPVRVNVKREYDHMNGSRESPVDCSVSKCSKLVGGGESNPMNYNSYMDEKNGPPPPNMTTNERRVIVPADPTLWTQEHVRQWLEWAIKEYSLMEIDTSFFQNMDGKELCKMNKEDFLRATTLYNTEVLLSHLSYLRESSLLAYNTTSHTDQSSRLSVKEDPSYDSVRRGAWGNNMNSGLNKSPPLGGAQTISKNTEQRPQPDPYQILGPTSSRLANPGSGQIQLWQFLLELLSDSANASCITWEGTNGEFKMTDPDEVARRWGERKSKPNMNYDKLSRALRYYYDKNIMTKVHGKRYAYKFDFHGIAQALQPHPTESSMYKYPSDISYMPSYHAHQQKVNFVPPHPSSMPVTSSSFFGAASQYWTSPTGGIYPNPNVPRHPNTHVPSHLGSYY
# In short: (§1)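 Sequencing on an Illumina NextSeq500 followed washing, crosslinking with 0.1% formaldehyde, proximity ligation (BsaI/T4 ligase, 1 h, 37 °C) and PCR amplification of pools that had been incubated for 30 min at room temperature with 200 nmole of a random double-stranded 16-mer DNA library in Tris/NaCl/DTT/glycerol buffer. Each pool held DNA-barcoded human transcription factors, expressed in yeast as GST fusions and captured on glutathione beads, plus a tag-only sample. Binding signal is a hexamer's read frequency for a factor divided by its frequency in the tag-only sample.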
# [2] = molecular target: T2, ELK1 (Homo sapiens, UniProt P19419 1-428)
# T2 sequence: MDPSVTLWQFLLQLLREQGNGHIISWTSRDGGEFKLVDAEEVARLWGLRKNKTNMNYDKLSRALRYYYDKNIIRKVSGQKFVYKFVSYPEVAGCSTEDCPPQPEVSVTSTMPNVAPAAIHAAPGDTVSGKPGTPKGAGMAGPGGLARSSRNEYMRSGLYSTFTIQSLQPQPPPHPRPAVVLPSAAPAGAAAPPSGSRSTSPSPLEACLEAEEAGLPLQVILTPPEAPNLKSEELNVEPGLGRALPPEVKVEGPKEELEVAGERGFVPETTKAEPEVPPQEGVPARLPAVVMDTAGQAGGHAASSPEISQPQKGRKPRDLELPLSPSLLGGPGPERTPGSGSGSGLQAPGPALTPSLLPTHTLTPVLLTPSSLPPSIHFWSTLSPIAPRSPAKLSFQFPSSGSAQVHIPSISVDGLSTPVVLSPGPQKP
# In short: as §1
# [3] = molecular target: T3, GABPA (Homo sapiens, UniProt Q06546 1-454)
# T3 sequence: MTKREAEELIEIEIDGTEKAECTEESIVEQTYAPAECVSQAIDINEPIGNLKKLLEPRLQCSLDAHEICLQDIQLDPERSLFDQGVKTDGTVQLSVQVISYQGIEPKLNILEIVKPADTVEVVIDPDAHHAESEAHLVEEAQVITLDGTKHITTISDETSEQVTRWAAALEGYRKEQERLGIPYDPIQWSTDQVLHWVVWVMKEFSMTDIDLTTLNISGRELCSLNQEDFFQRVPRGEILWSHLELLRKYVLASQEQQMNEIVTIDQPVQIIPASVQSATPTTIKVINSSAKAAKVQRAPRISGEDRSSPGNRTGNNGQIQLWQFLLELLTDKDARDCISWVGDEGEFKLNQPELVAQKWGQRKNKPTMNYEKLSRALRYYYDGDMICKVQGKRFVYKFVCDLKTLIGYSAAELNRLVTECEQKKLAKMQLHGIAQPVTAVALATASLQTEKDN
# In short: as §1
# [4] = molecular target: T4, ERG (Homo sapiens, UniProt P11308 1-479)
# T4 sequence: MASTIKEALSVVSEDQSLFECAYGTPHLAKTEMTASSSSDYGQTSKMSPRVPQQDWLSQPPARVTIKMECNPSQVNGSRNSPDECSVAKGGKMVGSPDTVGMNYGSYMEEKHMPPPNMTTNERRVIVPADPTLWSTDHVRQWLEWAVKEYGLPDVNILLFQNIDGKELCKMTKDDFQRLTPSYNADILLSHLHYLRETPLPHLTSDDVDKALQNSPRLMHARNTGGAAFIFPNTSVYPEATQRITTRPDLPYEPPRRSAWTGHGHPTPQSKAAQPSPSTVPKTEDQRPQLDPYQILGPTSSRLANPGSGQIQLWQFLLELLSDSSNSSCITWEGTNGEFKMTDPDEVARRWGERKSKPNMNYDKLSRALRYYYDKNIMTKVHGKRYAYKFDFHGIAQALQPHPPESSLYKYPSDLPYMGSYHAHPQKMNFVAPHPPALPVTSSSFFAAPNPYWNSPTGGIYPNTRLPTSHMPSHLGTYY
# In short: as §1
# [5] = molecular target: ELF1 (Homo sapiens, UniProt P32519 1-619)
# In short: as §1
# [6] = molecular target: T5, EHF (Homo sapiens, UniProt Q9NZC4 1-300)
# T5 sequence: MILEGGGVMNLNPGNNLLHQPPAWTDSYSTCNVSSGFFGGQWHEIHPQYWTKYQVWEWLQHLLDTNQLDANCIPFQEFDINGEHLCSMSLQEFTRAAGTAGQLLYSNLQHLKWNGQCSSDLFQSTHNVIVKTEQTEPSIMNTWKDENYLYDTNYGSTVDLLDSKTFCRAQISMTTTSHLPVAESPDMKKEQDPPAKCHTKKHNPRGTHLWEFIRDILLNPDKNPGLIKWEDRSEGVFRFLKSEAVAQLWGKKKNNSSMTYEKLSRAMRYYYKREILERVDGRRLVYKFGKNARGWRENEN
# In short: as §1
# [7] = molecular target: SPI1 (Homo sapiens, UniProt P17947 1-270)
# In short: as §1
# [8] = molecular target: SPIB (Homo sapiens, UniProt Q01892 1-262)
# In short: as §1
# [9] = molecular target: T6, ELK3 (Homo sapiens, UniProt P41970 1-407)
# T6 sequence: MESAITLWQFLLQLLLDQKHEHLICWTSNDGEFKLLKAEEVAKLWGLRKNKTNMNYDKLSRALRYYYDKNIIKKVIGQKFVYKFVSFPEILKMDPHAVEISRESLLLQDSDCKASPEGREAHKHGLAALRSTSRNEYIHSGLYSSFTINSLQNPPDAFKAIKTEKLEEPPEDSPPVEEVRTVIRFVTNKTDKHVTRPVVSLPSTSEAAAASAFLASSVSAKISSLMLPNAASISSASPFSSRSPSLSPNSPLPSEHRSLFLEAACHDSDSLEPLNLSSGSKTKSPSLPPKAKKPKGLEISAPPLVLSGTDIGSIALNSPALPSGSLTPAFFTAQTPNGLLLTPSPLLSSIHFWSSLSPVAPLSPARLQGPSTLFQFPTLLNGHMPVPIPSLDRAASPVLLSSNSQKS
# In short: as §1
# [10] = molecular target: T7, FEV (Homo sapiens, UniProt Q99581 1-238)
# T7 sequence: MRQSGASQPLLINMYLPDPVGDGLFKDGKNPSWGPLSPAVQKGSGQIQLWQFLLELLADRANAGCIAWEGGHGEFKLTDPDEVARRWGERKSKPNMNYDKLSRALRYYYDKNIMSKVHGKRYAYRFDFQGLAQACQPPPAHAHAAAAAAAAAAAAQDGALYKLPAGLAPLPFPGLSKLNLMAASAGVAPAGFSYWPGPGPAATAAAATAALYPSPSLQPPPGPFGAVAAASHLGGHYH
# In short: as §1
# [11] = molecular target: ETV5 (Homo sapiens, UniProt P41161 1-510)
# In short: as §1
# [12] = molecular target: ELF4 (Homo sapiens, UniProt Q99607 1-663)
# In short: as §1
# [13] = molecular target: ETV1 (Homo sapiens, UniProt P50549 1-477)
# In short: as §1
# [14] = molecular target: T8, ERF (Homo sapiens, UniProt P50548 1-548)
# T8 sequence: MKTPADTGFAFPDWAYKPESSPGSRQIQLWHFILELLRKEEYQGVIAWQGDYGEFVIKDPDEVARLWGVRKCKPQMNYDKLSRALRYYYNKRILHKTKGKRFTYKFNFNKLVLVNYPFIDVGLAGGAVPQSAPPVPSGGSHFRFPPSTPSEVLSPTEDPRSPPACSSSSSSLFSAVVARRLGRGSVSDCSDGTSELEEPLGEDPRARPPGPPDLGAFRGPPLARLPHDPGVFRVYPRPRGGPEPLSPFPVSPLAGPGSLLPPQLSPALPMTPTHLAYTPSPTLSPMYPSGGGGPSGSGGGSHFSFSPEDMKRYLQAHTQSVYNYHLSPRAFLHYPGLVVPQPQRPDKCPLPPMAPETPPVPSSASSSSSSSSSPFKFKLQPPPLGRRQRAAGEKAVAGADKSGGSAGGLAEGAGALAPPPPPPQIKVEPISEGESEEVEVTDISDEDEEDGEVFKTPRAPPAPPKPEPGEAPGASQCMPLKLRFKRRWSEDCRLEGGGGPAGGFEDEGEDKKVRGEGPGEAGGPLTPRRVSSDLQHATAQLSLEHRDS
# In short: as §1
# [15] = molecular target: T9, ETV3L (Homo sapiens, UniProt Q6ZN32 1-361)
# T9 sequence: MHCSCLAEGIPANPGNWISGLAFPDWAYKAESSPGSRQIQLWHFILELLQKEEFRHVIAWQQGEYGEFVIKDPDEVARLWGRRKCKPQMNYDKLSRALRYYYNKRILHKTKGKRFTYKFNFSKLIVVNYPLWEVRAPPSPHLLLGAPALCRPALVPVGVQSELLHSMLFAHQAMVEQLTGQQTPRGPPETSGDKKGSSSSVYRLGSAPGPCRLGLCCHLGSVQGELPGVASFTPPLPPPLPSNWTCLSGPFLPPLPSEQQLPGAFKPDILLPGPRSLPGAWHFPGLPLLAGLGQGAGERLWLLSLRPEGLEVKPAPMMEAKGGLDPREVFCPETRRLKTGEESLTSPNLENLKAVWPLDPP
# In short: as §1
# [16] = molecular target: T10, ETS2 (Homo sapiens, UniProt P15036 1-469)
# T10 sequence: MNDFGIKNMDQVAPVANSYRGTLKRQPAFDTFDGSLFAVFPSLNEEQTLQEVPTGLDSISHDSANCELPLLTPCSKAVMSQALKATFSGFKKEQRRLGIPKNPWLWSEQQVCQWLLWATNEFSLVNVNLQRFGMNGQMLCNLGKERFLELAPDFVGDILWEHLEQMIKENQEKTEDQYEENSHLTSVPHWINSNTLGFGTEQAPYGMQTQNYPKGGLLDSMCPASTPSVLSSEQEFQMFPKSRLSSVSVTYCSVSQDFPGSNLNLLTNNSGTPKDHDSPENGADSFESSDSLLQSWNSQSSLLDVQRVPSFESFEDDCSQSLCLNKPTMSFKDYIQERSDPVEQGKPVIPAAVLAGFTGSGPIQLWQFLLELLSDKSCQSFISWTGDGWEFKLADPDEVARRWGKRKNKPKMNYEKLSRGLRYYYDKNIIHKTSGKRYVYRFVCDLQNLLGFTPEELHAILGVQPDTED
# In short: as §1
# [17] = molecular target: T11, SPDEF (Homo sapiens, UniProt O95238 1-335)
# T11 sequence: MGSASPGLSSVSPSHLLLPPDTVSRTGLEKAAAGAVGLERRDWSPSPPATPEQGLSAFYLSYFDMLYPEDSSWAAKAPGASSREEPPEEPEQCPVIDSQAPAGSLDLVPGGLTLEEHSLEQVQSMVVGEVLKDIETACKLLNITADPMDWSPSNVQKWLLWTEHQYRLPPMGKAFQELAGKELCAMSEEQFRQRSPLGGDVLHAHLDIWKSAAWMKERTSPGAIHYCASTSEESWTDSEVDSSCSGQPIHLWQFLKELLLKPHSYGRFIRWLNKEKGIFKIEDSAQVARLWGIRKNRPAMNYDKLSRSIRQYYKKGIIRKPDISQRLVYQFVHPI
# In short: as §1
# [18] = molecular target: T12, ETV3 (Homo sapiens, UniProt P41162-2 1-143)
# T12 sequence: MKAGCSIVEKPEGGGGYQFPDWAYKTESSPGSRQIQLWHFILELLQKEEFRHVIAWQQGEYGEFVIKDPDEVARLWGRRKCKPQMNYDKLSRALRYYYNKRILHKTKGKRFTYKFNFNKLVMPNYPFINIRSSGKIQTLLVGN
# In short: as §1
# [19] = molecular target: ETV6 (Homo sapiens, UniProt P41212 1-452)
# In short: as §1
# Chain of SPIB (Q01892 whole entry): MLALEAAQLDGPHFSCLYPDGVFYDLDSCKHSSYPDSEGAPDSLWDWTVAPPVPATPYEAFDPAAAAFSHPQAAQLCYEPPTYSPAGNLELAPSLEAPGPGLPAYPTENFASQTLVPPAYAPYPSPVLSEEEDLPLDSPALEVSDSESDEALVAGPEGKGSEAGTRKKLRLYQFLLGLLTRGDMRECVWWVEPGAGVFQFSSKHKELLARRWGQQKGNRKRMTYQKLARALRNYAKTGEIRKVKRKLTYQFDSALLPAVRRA
# Chain of ETV5 (P41161 whole entry): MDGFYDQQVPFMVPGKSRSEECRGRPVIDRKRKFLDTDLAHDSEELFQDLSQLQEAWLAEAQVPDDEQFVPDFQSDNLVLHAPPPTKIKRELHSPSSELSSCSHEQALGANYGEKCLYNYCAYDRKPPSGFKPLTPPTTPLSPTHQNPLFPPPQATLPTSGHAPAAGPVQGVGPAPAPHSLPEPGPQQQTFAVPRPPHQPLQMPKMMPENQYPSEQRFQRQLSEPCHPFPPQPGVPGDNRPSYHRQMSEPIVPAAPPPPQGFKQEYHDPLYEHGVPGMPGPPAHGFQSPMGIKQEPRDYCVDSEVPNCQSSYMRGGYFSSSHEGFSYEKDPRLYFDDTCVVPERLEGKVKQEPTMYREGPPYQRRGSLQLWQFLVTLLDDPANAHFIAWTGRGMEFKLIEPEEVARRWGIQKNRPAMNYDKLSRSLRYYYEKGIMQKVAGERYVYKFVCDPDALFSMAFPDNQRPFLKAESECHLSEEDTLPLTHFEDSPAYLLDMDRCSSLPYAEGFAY
# Chain of ELF4 (Q99607 whole entry): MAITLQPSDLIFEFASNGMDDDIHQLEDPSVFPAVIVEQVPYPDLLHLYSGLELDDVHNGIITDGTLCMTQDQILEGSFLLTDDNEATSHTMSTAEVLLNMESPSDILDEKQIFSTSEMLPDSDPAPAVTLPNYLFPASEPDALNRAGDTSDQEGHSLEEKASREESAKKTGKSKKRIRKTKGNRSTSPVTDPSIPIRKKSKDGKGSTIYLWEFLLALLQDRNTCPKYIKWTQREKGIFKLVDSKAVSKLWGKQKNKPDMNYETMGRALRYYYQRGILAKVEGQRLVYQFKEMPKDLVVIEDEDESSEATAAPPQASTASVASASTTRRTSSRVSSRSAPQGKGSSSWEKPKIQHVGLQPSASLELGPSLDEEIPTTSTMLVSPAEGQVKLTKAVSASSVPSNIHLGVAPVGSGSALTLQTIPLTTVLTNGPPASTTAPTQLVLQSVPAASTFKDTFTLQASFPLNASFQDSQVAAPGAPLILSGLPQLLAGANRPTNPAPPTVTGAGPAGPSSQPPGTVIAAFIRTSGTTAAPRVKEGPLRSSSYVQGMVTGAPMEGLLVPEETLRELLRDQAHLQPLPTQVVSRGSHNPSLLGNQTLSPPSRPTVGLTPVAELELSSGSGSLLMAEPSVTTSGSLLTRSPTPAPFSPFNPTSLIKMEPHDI
# Chain of ETV6 (P41212 whole entry): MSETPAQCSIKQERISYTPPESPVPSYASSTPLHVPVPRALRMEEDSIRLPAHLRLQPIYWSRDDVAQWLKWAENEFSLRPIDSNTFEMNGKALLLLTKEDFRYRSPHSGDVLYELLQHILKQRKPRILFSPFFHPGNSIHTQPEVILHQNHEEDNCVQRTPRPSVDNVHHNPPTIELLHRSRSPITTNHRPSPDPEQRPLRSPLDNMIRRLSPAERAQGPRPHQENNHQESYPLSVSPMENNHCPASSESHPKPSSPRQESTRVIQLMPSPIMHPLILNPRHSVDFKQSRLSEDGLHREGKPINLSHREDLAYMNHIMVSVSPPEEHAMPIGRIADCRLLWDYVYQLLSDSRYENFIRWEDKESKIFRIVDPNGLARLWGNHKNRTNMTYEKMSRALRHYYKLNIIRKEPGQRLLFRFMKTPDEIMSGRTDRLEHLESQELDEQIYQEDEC
# Chain of ETV1 (P50549 whole entry): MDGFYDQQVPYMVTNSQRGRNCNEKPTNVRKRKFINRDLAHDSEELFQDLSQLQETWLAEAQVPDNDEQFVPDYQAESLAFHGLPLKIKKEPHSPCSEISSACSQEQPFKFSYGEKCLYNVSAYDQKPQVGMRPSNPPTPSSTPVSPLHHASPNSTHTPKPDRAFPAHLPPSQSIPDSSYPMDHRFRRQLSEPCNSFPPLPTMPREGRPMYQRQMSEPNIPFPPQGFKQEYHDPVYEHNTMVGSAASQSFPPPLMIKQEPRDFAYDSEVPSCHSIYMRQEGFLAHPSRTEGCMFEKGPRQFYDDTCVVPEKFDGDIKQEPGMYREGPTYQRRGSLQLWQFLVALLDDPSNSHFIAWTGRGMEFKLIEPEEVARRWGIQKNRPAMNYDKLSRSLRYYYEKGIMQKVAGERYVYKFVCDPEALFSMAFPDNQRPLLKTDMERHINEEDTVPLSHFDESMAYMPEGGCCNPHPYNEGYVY
# Chain of ELF1 (P32519 whole entry): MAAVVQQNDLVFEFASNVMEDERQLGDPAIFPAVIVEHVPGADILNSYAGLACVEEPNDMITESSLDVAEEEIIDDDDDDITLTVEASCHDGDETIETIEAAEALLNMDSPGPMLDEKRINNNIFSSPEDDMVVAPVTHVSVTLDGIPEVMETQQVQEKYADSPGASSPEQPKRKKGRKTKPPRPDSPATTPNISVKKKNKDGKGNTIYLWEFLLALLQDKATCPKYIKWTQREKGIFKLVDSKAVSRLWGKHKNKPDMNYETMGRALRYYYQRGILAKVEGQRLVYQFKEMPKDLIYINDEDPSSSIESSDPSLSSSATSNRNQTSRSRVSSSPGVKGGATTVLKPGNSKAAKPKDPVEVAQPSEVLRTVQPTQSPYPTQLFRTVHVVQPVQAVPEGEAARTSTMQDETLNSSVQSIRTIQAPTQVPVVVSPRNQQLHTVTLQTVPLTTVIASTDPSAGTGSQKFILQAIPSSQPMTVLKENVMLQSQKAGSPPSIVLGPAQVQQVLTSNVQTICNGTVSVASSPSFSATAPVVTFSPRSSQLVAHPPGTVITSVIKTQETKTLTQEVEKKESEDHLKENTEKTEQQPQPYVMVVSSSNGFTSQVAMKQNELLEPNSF
sequence,measurement,setting,value
CATTGT,binding signal,[1],"1.2 fold enrichment (6-mer frequency, TF over GST control)"
same,binding signal,[2],"1.14 fold enrichment (6-mer frequency, TF over GST control)"
same,binding signal,[3],"1.19 fold enrichment (6-mer frequency, TF over GST control)"
same,binding signal,[4],"1.12 fold enrichment (6-mer frequency, TF over GST control)"
same,binding signal,[5],"1.1 fold enrichment (6-mer frequency, TF over GST control)"
same,binding signal,[6],"1.14 fold enrichment (6-mer frequency, TF over GST control)"
same,binding signal,[7],"1.04 fold enrichment (6-mer frequency, TF over GST control)"
same,binding signal,[8],"1.04 fold enrichment (6-mer frequency, TF over GST control)"
same,binding signal,[9],"1.08 fold enrichment (6-mer frequency, TF over GST control)"
same,binding signal,[10],"1.09 fold enrichment (6-mer frequency, TF over GST control)"
same,binding signal,[11],"1.19 fold enrichment (6-mer frequency, TF over GST control)"
same,binding signal,[12],"1.14 fold enrichment (6-mer frequency, TF over GST control)"
same,binding signal,[13],"1.14 fold enrichment (6-mer frequency, TF over GST control)"
same,binding signal,[14],"1.12 fold enrichment (6-mer frequency, TF over GST control)"
same,binding signal,[15],"1.19 fold enrichment (6-mer frequency, TF over GST control)"
same,binding signal,[16],"1.07 fold enrichment (6-mer frequency, TF over GST control)"
same,binding signal,[17],"1.11 fold enrichment (6-mer frequency, TF over GST control)"
same,binding signal,[18],"1.16 fold enrichment (6-mer frequency, TF over GST control)"
same,binding signal,[19],"1.15 fold enrichment (6-mer frequency, TF over GST control)"
